Test [1] is described as follows: qHTS assay to identify small molecule agonists of the estrogen receptor alpha (ER-alpha) signaling pathway in the presence of an antagonist - cell viability counter screen (AID 1259386).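 Note: series mostly up to about 92 µM; cells exposed to compounds for 22 h at 37 °C before the viability read; nearly all actives have a fitted effect of over 30% in size.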 An outline of the steps: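 VM7Luc4E2, stripped-serum pre-culture 5 d; 24hr plating; +ICI-182,780 10.0nM final; cpds 15 conc, 22hr, 37C/5% CO2; CellTiter-Fluor added at 21hr, fluorescence 1hr later.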
(Quantitative high-throughput screening tests each substance at several concentrations.)

In test [2] the target is Progesterone receptor (Homo sapiens) (UniProt P06401). Nature of the test: qHTS assay to identify small molecule antagonists of the progesterone receptor (PR) signaling pathway (AID 1346795; active = well fitted inhibition curve with a large enough effect in the signal ratio in the repeat runs, not every such curve was filed as active; the % refers to the signal ratio). An outline of the steps:
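In HEK293T cells bearing the PR-UAS-bla reporter, compound effects on promegestone-driven (1 nM) beta-lactamase expression are assessed after 16 hr using a fluorescent FRET substrate incubated 2 hr at room temperature.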

Test [3] in a line: qHTS assay to identify small molecule antagonists of the progesterone receptor (PR) signaling pathway - cell viability counter screen (AID 1346798). Note: series mostly up to about 92 µM; nearly all actives have a fitted effect of over 50% in size. An outline of the steps:
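Following a 4 hr attachment, PR-UAS-bla HEK293T cells in charcoal-stripped FBS medium were exposed to compounds with R5020 for 16 hr; CellTiter-Glo was added and luminescence read after 30 min at room temperature.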

A short description of test [4]: qHTS assay to identify small molecule agonists of the progesterone receptor (PR) signaling pathway - cell viability counter screen (AID 1346799; calls by dose curve; note: nearly all actives have a fitted effect of over 45% in size). An outline of the steps:
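Here, 3,000 PR-UAS-bla HEK293T cells per well were treated with compounds for 16 hr after a 6 hr preincubation at 37C and 5% CO2; cell viability is the CellTiter-Glo luminescence signal.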

Test [5] is described as follows: qHTS assay to identify small molecule antagonists of the TGF-beta/Smad signaling pathway - cell viability counter screen (AID 1346824). Note: nearly all actives have a fitted effect of over 50% in size. An outline of the steps:
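Cytotoxicity counter-screen run in the same wells as the beta-lactamase Smad reporter read: CellTiter-Glo luminescence after 30 min at room temperature. HEK 293T SBE-bla cells had 5 hr compound exposure at 37 C with TGF-beta1 (0.25 ng/mL stock).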

Test [6] in a line: qHTS assay to identify small molecule agonists of the TGF-beta/Smad signaling pathway (AID 1346859; active = well fitted activation curve with a large enough effect in the signal ratio in the repeat runs, not every such curve was filed as active; the % refers to the signal ratio; note: series mostly up to about 77 µM). An outline of the steps:
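Each well held 4,000 SBE-bla HEK 293T cells incubated overnight before compound addition; 5 hr later the cleavable FRET substrate went on for 2 hr at room temperature, and fluorescence was read at two emissions.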

For test [7], the target named is Thyrotropin-releasing hormone receptor (Homo sapiens) (UniProt P34981). Nature of the test: qHTS assay to identify small molecule antagonists of the thyrotropin-releasing hormone receptor (TRHR) signaling pathway (AID 1346877; active = well fitted inhibition curve with a large enough effect in the repeat runs, not every such curve was filed as active; note: series mostly up to about 51 µM). An outline of the steps: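 Intracellular calcium fluorescence, read kinetically every second over 3 min, reports TRH-evoked signalling in HEK293 cells carrying TRHR. Test compounds were added 5 min ahead of a 1 nM TRH challenge.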

Test [8] shares this target. Nature of the test: qHTS assay to identify small molecule agonists of the thyrotropin-releasing hormone receptor (TRHR) signaling pathway (AID 1346891; calls by dose curve; note: series mostly up to about 58 µM). An outline of the steps:
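Screening of agonists relied on calcium signalling in HEK293 cells expressing human TRHR: dye loading 2 h at 37 °C preceded compound addition and a 3-min fluorescence time course.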

The nature of test [9]: Human pregnane X receptor (PXR) small molecule agonists, qHTS cell viability counter screen (AID 1346977). Note: nearly all actives have a fitted effect of over 50% in size. In a few lines: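 Tox21 qHTS format; PXR-Luc HepG2, 2,000/well, charcoal-stripped FBS 5%. Cpd exposure 24hr. Read: CellTiter-Fluor fluorescence, multiplexed with luciferase.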
The nature of test [10]: Caspase-3/7 induction in HepG2 cells by small molecules, qHTS assay (AID 1346978). Note: nearly all actives have a fitted effect of over 15% in size. In a few lines: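 Caspase-3/7 induction was measured by Caspase-Glo 3/7 luminescence (30 min, room temperature) after a 17 hr compound exposure of wild-type HepG2 cells seeded at 2,000 per well and pre-incubated 5 hr.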
Test [11] can be described thus: Caspase-3/7 induction in CHO-K1 cells by small molecules, qHTS assay (AID 1346980). Note: nearly all actives have a fitted effect of over 15% in size. In a few lines:
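Luminescent Caspase-Glo 3/7 read (30min, room temperature) quantified apoptosis induction. Cells were wild-type CHO-K1, treated with compound for 17hr at 37 C and 5% CO2.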

Test [12] is described as follows: Caspase-3/7 induction in HepG2 cells by small molecules, qHTS cell viability counter screen (AID 1346981). Note: series mostly up to about 92 µM; nearly all actives have a fitted effect of over 30% in size. In a few lines:
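HepG2, WT, 2,000 cells/well; 5 hr pre-incubation 37 C/5% CO2; compound pin-transferred from DMSO; 16 hr exposure; CellTiter-Fluor, 1 hr; fluorescence read.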

Test [13] deals with Nuclear receptor subfamily 1 group I member 2 (Homo sapiens) (UniProt O75469). Nature of the test: Human pregnane X receptor (PXR) small molecule agonists, qHTS assay (AID 1346982). Note: nearly all actives have a fitted effect of over 35% in size. In a few lines:
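Luciferase signal from ONE-Glo (30 min, room temperature) measured activation of hPXR-driven CYP3A4 reporter expression in PXR-Luc HepG2 cells treated with compounds for 24 hr at 37 C.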

Test [14] addresses Progesterone receptor (Homo sapiens) (UniProt P06401). Description: qHTS assay to identify small molecule agonists of the progesterone receptor (PR) signaling pathway (AID 1346784; calls by dose curve; note: nearly all actives have a fitted effect of over 30% in size). An outline of the steps:
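Compounds were tested for PR agonism in HEK 293T cells bearing a beta-lactamase gene under UAS control. Treatment lasted 16 hr at 37C; signal came from fluorescence of a FRET substrate.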

Test [15] is described as follows: qHTS assay to identify small molecule agonists of the TGF-beta/Smad signaling pathway - cell viability counter screen (AID 1346829). Note: top concentration of the series differs between compounds; nearly all actives have a fitted effect of over 45% in size. In a few lines: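 In parallel with the Smad reporter read, viability of HEK 293T cells stably carrying SBE-bla is quantified by ATP luminescence following 5 hr compound treatment.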
Test [16] concerns the target Nuclear receptor subfamily 1 group I member 2 (Rattus norvegicus) (UniProt Q9R1A7). Nature of the test: Rat pregnane X receptor (rPXR) activation by small molecules, qHTS assay (AID 1346983). Note: nearly all actives have a fitted effect of over 20% in size. As to conditions: rPXR luciferase reporter cells, One-Glo luminescence, 24 h; max activation: active compounds read high. An outline of the steps: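 Luminescent readout (One-Glo luciferase, 30 min room temperature) followed 24 hr compound treatment at 37 C of rPXR cells plated 2,000 per well and preincubated 5hr; qHTS format with compounds delivered in DMSO.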

Test [17] is described as follows: Caspase-3/7 induction in CHO-K1 cells by small molecules, qHTS cell viability counter screen (AID 1346979). Note: nearly all actives have a fitted effect of over 35% in size. Note: potency is the fitted concentration of half-maximal effect. In a few lines: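 CellTiter-Fluor viability check, qHTS format: wild-type CHO-K1, 16hr compound treatment, 1hr reagent incubation, fluorescence read.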
Test [18] concerns the target Nuclear receptor subfamily 1 group I member 2 (Homo sapiens) (UniProt O75469). Nature of the test: CYP3A4 induction through human pregnane X receptor (PXR) by small molecules, qHTS assay (AID 1346984). Note: nearly all actives have a fitted effect of over 40% in size. In a few lines:
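Luminescence readout: luciferase signal after One-Glo (30 min, room temperature), following 3 h at 37C with 3uM final Luciferin-IPA P450 substrate. Cells were DPX-2 (HepG2, PXR/CYP3A4-luc co-transfected) dosed for 24 h.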

For test [19] the target is unchanged. Nature of the test: Human pregnane X receptor (PXR) activation by small molecules, qHTS assay (AID 1346985). Note: nearly all actives have a fitted effect of over 40% in size. In a few lines:
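DPX-2 cells (HepG2 co-transfected with a PXR response element and a CYP3A4-promoter luciferase construct) were seeded at 2,000 per well, rested 5 hr at 37C, then exposed to DMSO-dissolved compounds for 24 hr. Activation was read as luciferase luminescence.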

Unmarked numbers belong to inactive results. Records with an inconclusive call do not appear. Calls of active or inactive are those of the source. Unless noted, calls come from the whole dose curve; as a rule, active = well fitted curve in the direction sought with a large enough effect in the repeat runs; inconclusive = weak or mixed curves; inactive = no such curve, though single readings can be large; an effect the other way counts as inactive or inconclusive.
% is set by controls: 0 for no effect and ±100 for the full control effect.

Progesterone receptor (Homo sapiens), sequence (P06401 whole entry, looked up): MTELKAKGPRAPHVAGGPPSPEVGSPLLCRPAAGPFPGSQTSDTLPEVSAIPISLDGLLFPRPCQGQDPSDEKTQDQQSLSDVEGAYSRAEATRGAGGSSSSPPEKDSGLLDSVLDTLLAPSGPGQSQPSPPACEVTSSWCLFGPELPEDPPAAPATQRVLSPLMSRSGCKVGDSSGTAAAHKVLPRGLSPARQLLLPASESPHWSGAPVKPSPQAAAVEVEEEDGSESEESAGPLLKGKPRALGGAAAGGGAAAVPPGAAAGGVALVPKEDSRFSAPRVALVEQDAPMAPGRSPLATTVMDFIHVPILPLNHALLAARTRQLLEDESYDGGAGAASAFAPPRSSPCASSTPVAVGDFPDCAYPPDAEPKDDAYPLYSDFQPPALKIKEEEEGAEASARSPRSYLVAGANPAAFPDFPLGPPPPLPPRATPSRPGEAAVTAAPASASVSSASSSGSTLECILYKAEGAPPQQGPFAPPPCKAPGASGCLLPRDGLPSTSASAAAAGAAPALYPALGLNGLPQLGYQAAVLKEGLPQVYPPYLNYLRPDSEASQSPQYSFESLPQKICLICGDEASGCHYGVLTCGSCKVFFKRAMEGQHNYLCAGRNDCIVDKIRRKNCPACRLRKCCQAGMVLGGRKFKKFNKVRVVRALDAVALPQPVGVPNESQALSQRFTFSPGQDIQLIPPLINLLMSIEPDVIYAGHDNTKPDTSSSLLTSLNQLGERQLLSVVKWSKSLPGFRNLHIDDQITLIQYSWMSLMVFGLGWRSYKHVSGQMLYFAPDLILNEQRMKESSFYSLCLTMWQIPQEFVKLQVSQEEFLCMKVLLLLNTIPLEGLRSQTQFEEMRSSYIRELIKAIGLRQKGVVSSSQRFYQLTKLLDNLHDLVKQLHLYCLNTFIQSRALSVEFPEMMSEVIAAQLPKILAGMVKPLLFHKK
Nuclear receptor subfamily 1 group I member 2 (Rattus norvegicus), sequence (Q9R1A7 whole entry, looked up): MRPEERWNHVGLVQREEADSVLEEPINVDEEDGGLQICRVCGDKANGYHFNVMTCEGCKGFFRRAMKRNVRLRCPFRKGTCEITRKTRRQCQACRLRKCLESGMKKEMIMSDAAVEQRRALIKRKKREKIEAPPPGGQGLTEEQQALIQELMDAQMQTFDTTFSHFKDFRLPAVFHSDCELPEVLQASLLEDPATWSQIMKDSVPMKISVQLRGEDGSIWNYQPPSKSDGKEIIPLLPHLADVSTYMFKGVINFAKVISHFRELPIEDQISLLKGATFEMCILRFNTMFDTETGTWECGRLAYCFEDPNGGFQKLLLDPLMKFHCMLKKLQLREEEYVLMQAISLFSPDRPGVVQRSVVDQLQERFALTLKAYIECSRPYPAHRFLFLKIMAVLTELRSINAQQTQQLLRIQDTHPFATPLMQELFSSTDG
Nuclear receptor subfamily 1 group I member 2 (Homo sapiens), sequence (O75469 whole entry, looked up): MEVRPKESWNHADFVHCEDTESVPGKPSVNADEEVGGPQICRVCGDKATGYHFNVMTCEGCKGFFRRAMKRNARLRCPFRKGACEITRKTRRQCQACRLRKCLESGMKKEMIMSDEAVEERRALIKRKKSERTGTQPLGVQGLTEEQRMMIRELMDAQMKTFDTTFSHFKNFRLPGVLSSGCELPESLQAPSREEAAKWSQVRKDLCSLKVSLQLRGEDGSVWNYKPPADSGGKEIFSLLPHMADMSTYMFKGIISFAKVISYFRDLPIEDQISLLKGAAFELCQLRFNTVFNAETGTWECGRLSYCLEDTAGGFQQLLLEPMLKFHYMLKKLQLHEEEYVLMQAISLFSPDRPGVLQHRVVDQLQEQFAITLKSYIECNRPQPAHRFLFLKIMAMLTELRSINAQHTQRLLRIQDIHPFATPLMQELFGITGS
Thyrotropin-releasing hormone receptor (Homo sapiens), sequence (P34981 whole entry, looked up): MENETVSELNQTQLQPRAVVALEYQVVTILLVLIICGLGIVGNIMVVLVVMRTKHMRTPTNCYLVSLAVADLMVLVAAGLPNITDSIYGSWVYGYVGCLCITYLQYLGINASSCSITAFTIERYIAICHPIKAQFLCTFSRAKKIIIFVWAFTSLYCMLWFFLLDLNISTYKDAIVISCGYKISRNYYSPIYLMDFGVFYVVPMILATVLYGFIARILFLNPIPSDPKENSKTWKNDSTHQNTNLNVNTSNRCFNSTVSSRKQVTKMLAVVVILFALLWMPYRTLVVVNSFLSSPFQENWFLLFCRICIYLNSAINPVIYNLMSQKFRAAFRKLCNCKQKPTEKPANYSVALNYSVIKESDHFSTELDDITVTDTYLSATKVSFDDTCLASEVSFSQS

As for `CCc1ccc(C)cc1`, the Potency result in [1], in test [2], in test [3], in test [4], in test [6] and in test [9] was “inactive” each time. Further, the Potency result in test [10], in test [12] and in test [13] was “inactive” in each case. In addition, the result in test [5], in test [7], in test [8] and in test [11] was inactive.

Consider `CC(C(=O)O)c1ccc(C(=O)c2cccs2)cc1` (stereo unspecified), for which the Potency result in [1], in [14], in [2], in [3], in test [4] and in [15] was “inactive” each time. Moreover, the Potency entry in test [6], in test [9] and in test [10] was “inactive” each time. In addition, the molecule was classed as inactive in [7], in test [8] and in test [11]. Further, the max activation in test [16] was -2.97%.

Turning to `O=[N+]([O-])C1(Br)COCOC1`, the Potency result in test [1], in test [14], in test [2], in test [3], in [4] and in test [15] was “inactive” throughout. Also, the Potency entry in test [6], in [10] and in test [12] was “inactive” in each case. Further, the molecule was classed as inactive in test [5], in test [7], in test [8] and in test [11]. Also, the Potency in test [17] was 54.5 µM (active).

In the case of `CCCCCCCCCCCC(=O)OCC(O)CO` (stereo unspecified), the Potency result in test [1], in test [14], in test [2], in test [3], in test [15] and in test [6] was “inactive” throughout. For the same molecule, the Potency result in [9], in test [10], in test [12], in [13], in test [18] and in test [19] was “inactive” throughout. The result in test [5], in test [7], in test [8] and in [11] was inactive. The max activation in test [16] is -6.09%.

For `COc1ccc(C2C(=O)c3ccccc3C2=O)cc1`, the Potency entry in [1], in test [14], in test [2], in test [3], in test [4] and in test [15] was “inactive” each time. In addition, the Potency entry in test [6], in [9], in test [10], in test [17], in [12] and in test [13] was “inactive” each time. Moreover, the Potency result in test [18] was “inactive”. Moreover, the result in test [7], in test [8] and in test [11] was inactive. The max activation in test [16] is 8.42%.

Regarding `CC(C)N=C=NC(C)C`, the Potency entry in test [1], in [14], in test [2], in [4], in test [15] and in test [6] was “inactive” throughout. For the same molecule, the Potency entry in [9], in test [10], in [17], in [12] and in [13] was “inactive” in each case. Also, the molecule was classed as inactive in [5], in [7], in [8] and in test [11].

For `OCC(CO)n1cnc(-c2ccc(F)cc2)c1-c1ccnc(Oc2ccccc2)n1`, the Potency result in test [1], in test [14], in test [2], in [3], in [4] and in test [15] was “inactive” throughout. Besides, the Potency result in test [6], in test [9], in test [10], in [17] and in [12] was “inactive” each time. Besides, the result in [7], in test [8] and in [11] was inactive.

As to `CC1CCCO1` (stereo unspecified), the Potency result in test [1], in [14], in test [3], in test [4], in test [15] and in [6] was “inactive” throughout. In addition, the Potency entry in [9], in test [10] and in [17] was “inactive” each time. Besides, the outcome in [5], in [7], in [8] and in test [11] was inactive.
